{"source": "PubChem BioAssay", "key": {"[1]": {"assay": "activators of macrophage pro-inflammatory response, cell-based, murine, luminescence (AID 652131)", "conditions": "murine macrophage pro-inflammatory reporter, hits give high values"}, "[2]": {"assay": "inhibitors of Cryptococcus chitosan production, flow cytometry, Cibacron Brilliant Red staining (AID 1347148);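 further: compound exposure lasted three days at 37 degrees C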", "conditions": "Cryptococcus neoformans chitosan, hits give low values; at 10 µM unless noted"}, "[3]": {"assay": "antimalarial activity against Dd2 strain (AID 2302;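 active means growth inhibition above 50% at the single 2 µM test dose, taken to imply half-maximal potency below 2 µM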;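 further: 0% = DMSO untreated growth and 100% = chloroquine plus artemisinin killed control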)", "conditions": "P. falciparum Dd2 in RBCs, LDH growth readout, 72 h; at 2 µM; hits give high values"}, "[4]": {"assay": "HepG2 cytotoxicity, primary screen, cytotoxicity control for P. falciparum antimalarial project, cell-based, ATP luminescence (AID 2303;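 active means inhibition above 50%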;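 further: 0% = DMSO wells and 100% = digitonin-killed cells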)", "conditions": "HepG2 viability, 24-48 h, at 10 µM, hits give high values"}, "[5]": {"biological_target": "L-lactate dehydrogenase (Plasmodium falciparum (isolate CDC / Honduras)) (UniProt Q27743)", "sequence (Q27743 whole entry, looked up)": "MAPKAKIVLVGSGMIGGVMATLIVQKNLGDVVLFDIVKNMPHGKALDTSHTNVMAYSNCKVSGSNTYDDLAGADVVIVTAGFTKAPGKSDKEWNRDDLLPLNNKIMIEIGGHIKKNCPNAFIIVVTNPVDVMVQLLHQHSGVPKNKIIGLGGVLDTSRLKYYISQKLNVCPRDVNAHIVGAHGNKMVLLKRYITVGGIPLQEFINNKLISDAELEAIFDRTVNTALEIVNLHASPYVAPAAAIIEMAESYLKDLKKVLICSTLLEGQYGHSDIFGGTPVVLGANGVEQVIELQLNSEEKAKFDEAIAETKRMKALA", "assay": "PfLDH activity inhibition – cell lysate, 3D7 strain, counter-screen for P. falciparum growth inhibition project (AID 2304);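 further: 0% = vehicle and 100% = reference inhibitor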", "conditions": "P. falciparum 3D7 crude extract, LDH APAD/NBT absorbance; at 2 µM; hits give high values"}, "[6]": {"assay": "inhibition of 3D7 malaria parasite growth – strain 3D7 (AID 2306);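 further: 0% = DMSO wells and 100% = chloroquine plus artemisinin control wells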", "conditions": "P. falciparum 3D7 erythrocytic growth, LDH absorbance, 72 h; at 2 µM; hits give high values"}, "[7]": {"biological_target": "Calcium-dependent protein kinase 1 (Plasmodium falciparum (isolate 3D7)) (UniProt P62344)", "sequence (P62344 whole entry, looked up)": "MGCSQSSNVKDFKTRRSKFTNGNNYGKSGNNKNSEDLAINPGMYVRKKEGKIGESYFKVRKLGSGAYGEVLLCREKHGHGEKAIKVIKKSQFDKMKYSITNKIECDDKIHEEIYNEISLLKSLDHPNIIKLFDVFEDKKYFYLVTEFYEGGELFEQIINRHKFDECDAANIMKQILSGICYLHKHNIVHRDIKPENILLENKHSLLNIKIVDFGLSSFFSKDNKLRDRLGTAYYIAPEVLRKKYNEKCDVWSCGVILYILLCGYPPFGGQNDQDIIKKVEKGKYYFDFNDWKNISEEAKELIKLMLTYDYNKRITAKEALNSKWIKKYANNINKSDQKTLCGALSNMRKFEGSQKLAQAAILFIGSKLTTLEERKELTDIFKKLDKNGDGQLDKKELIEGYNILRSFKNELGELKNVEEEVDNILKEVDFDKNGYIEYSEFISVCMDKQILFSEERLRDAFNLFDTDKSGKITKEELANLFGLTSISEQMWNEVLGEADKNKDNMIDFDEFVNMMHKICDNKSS", "assay": "PfCDPK1 kinase inhibitors, biochemical, TCAMS library (AID 1159585; cut-off not given, nearly all actives have IC50 up to about 0.98 µM;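 further: inhibitors leave more ATP so luminescence rises with inhibition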)", "conditions": "recombinant PfCDPK1, Kinase-Glo ATP depletion luminescence"}, "[8]": {"biological_target": "Plasmodium falciparum protein kinase 6 (PK6, PF3D7_1337100) (UniProt Q8IDW1)", "sequence (Q8IDW1 1-305)": "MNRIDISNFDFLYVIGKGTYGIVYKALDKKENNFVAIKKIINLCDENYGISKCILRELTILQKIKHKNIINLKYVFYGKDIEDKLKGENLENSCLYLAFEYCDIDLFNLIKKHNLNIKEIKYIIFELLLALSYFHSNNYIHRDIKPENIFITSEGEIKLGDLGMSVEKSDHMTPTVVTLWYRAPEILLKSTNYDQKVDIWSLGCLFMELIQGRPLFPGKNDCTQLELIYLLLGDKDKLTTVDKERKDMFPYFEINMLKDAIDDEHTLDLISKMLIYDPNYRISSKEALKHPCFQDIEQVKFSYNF", "assay": "PfPK6 kinase inhibitors, biochemical, TCAMS library (AID 1159586)", "conditions": "recombinant PfPK6, Kinase-Glo ATP depletion luminescence"}, "[9]": {"biological_target": "Protein kinase 7 (PK7), Plasmodium falciparum 3D7 (PF3D7_0213400) (UniProt Q7YTF7)", "sequence (Q7YTF7 1-343)": "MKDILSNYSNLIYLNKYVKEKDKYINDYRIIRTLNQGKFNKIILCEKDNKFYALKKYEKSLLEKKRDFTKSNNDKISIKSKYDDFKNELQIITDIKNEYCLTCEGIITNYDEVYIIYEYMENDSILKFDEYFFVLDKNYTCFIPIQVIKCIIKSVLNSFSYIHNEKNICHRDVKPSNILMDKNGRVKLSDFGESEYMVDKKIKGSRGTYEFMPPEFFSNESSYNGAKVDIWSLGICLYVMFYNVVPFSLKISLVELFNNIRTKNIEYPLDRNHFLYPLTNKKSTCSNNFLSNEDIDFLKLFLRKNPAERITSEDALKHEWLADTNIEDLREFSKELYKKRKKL", "assay": "inhibition of Plasmodium PK7 catalytic activity – biochemical, TCAMS antimalarial set, Kinase-Glo luminescence (AID 1159587)", "conditions": "recombinant PfPK7, Kinase-Glo ATP depletion luminescence"}, "[10]": {"biological_target": "Calcium-dependent protein kinase 4 (Plasmodium falciparum (isolate 3D7)) (UniProt Q8IBS5)", "sequence (Q8IBS5 whole entry, looked up)": "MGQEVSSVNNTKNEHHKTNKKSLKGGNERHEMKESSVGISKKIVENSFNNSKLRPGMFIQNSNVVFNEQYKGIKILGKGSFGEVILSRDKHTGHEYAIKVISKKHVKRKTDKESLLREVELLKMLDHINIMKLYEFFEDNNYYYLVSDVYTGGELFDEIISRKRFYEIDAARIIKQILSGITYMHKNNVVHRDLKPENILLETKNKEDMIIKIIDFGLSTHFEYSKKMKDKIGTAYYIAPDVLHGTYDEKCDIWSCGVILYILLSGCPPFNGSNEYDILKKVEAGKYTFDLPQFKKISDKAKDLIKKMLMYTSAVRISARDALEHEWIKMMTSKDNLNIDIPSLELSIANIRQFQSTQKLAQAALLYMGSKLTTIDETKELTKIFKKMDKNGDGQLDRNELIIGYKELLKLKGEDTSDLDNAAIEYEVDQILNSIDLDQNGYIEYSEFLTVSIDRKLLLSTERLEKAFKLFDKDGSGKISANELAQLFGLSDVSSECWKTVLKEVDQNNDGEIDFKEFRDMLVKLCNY", "assay": "PfCDPK4 kinase inhibitors, biochemical, TCAMS library (AID 1159588; cut-off not given, nearly all actives have IC50 up to about 0.91 µM)", "conditions": "recombinant PfCDPK4, Kinase-Glo ATP depletion luminescence"}, "[11]": {"assay": "protection of motor neurons from glutamate death, cell-based, TUNEL DNA degradation staining, MNGlu (AID 1594)", "conditions": "glutamate-induced death, at 1 µM, hits give high values"}}, "note": "Values without a mark were called inactive. Results filed as inconclusive are left out. For some of these results: Results with a measured potency or affinity are listed apart. Activity calls are given as the source filed them. Unless noted, how the calls were made is not given here.", "data": [{"smiles": "CNC(=O)Oc1cc(C)c(/C=C/c2cncc(C(=O)NC)c2)c(C)c1", "values": [{"measurement": "z-score", "setting": "[1]", "value": -0.101}]}, {"smiles": "O=C(NC1NNC2NNC(c3cccnc3)CC21)C1CC1", "note": "(stereo not drawn)", "values": [{"measurement": "z-score", "setting": "[1]", "value": 4.01}]}, {"smiles": "O=c1[nH]c2ccccc2n1C1CCN(CCCC(c2ccc(F)cc2)c2ccc(F)cc2)CC1", "values": [{"measurement": "fold fluorescence", "setting": "[2]", "value": "5.15 [at 108.3 µM]"}]}, {"smiles": "C[C@@H]1C[C@@H]([C@H](O)CC2CC(=O)NC(=O)C2)C(=O)[C@@H](C)C1", "values": [{"measurement": "growth inhibition", "setting": "[3]", "value": "87% (active)"}, {"measurement": "inhibition", "setting": "[4]", "value": 46, "unit": "%"}, {"measurement": "inhibition", "setting": "[5]", "value": -5, "unit": "%"}, {"measurement": "growth inhibition", "setting": "[6]", "value": "96% (active)"}, {"measurement": "outcome", "setting": "[7]", "value": "inactive"}, {"measurement": "outcome", "setting": "[8]", "value": "inactive"}, {"measurement": "outcome", "setting": "[9]", "value": "inactive"}, {"measurement": "outcome", "setting": "[10]", "value": "inactive"}, {"measurement": "fold fluorescence", "setting": "[2]", "value": "9.32 [at 177.7 µM]"}]}, {"smiles": "CC(CCc1ccccc1)NC(C)C(O)c1ccc(O)cc1", "note": "(stereo not drawn)", "values": [{"measurement": "protection", "setting": "[11]", "value": "40% (active)"}]}]}
